Measurements as given in PubChem BioAssay.

Tested on: Chordin-like protein 2 (CHRDL2)
Assay: CHRDL2 small-molecule binders, primary screen, biochemical, small-molecule microarray, 635 nm fluorescence (AID 1126);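 further: printed compound slides probed with Chrdl2 protein at 4 µg/mL for 1 h at 4 C; score merges 667 nm emission intensity with signal to noise over three replicate slides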
Conditions: small-molecule microarray binding, fluorescence 635 nm; higher = more signal

SMILES	composite z-score
COc1cc(CO)ccc1OC(C)=O	0.689
COc1ccc(C#Cc2ccc3c(c2)[C@]2(C(=O)N3)[C@H](c3ccc(O)cc3)N3[C@H](c4ccccc4)[C@H](c4ccccc4)OC(=O)[C@H]3[C@@H]2C(=O)N2CCCCCCC2)cc1	1.23
CN1C=C(C(=O)OCCS(C)(=O)=O)C(C(=O)OCCS(C)(=O)=O)=CC(CCCO)=CC1C1CC1 (stereo unspecified)	-0.705
COCCOC(=O)N1C(=O)[C@@]2(c3cc(C#CCC(C(=O)OC)C(=O)OC)ccc31)[C@H](c1ccc(O)cc1)N1[C@H](c3ccccc3)[C@H](c3ccccc3)OC(=O)[C@H]1[C@@H]2C(N)=O	0.778
COc1ccc(NN2C(C(O)c3ccc(OC)c(OCc4ccccc4)c3)C=CC3C(=O)N(C4CCCCC4)C(=O)C32)cc1 (stereo unspecified)	0.275
CC(C)N1CC=CC23O[C@@H]4C=CCOC(=O)[C@@H]4[C@H]2C(=O)N(CCO)[C@@H]3C1=O (stereo partly specified)	-1.59
O=C1c2ccccc2[C@@]2(Cc3ccccc3N(Cc3ccccc3)C2=O)[C@H](c2ccc(CO)cc2)N1C1CCCCC1	0.685
CO[C@H]1O[C@H](CO)[C@@H](OC(=O)Nc2ccc3c(c2)OCO3)[C@H](OC(=O)Nc2ccccc2)[C@H]1OC(=O)Nc1ccccc1	0.261
CC(C)C[C@@H]1NC(=O)[C@@H]2C[C@H](C(=O)NCCCCCC[N+](C)(C)C)[C@H](c3ccc(O)cc3)N2C1=O	1.33
N#Cc1ccc(NN2C(C(O)C3CCCCC3)C=CC3C(=O)N(c4ccccc4)C(=O)C32)cc1 (stereo unspecified)	-0.915
O=c1oc(-c2ccccc2)nc2cc(Br)ccc12	0.875
COC(=O)[C@@]1(Cc2ccc(OC)cc2)[C@H]2c3cc(C(=O)N(C)C)n(Cc4c(OC)[nH]cc(C)c4=O)c3C[C@H]2CN1C(=O)c1ccccc1	-0.218
CC(C)NC(=O)[C@@H]1c2ccccc2C(=O)N(Cc2ccccc2)[C@H]1c1ccc(CO)cc1	-1.38
O=C1C=CC(=O)[C@@H]2CC(COc3ccccc3)=C3[C@@H](CCc4ccccc4)OB(O)C[C@@H]3[C@H]12	0.299
C=CCC(OC(C)=O)[C@@H]1[C@@H](N(Cc2cccc3ccccc23)C(=O)c2cccc3ccccc23)c2cc(OCCCO)ccc2N1C(=O)c1ccc2ccccc2n1 (stereo partly specified)	0.366
O=C1[C@]2(CO)C=C(Br)[C@@H](C[C@@H]2c2ccccc2)[C@@]12CO2	0.0616

SMILES	composite z-score
COCC1=C2[C@@H](CCc3ccccc3)OB(O)C[C@@H]2[C@@H]2C(=O)N(Cc3ccccc3)C(=O)[C@@H]2C1	0.137
CCOC(=O)C1=CC[C@@H](c2ccccc2)N(S(=O)(=O)c2ccc(C)cc2)[C@H]1C(=O)OCC	-0.361
Cc1ccccc1C(O)C1C=CC2C(=O)N(C)C(=O)C2N1Nc1ccccc1 (stereo unspecified)	-0.345
C=CCC(OC(C)=O)[C@@H]1[C@@H](N(Cc2ccc(-c3ccccc3)cc2)C(=O)Cc2ccc(OC)cc2)c2cc(OCCCO)ccc2N1C(=O)c1ccc2ccccc2n1 (stereo partly specified)	0.0504
CCN(CC)c1ccc(N2CC=CC34O[C@@H]5C=CCCOC(=O)C5[C@H]3C(=O)N(CCCCCO)[C@@H]4C2=O)cc1 (stereo partly specified)	-0.218
C[C@]1(C(=O)NCc2ccccc2)c2ccccc2C(=O)N(Cc2ccc(OC(F)(F)F)cc2)[C@H]1c1ccc(CO)cc1	-0.256
CC(=O)Nc1cc(Br)ccc1C(=O)O	-0.421
COC(=O)C[C@H]1O[C@]2(C(=O)N(Cc3ccccc3)c3ccc(NC(C)=O)cc32)[C@@H](C)[C@@H]1[Si](C)(C)c1ccc(OC)cc1	0.48
COCCOC(=O)N1C(=O)[C@@]2(c3cc(C#CCC(C(=O)OC)C(=O)OC)ccc31)[C@H](C(=O)N1CCN(c3ncccn3)CC1)[C@H]1C(=O)O[C@H](c3ccccc3)[C@H](c3ccccc3)N1[C@@H]2c1ccc(OCCO)cc1	0.17
O=c1cccc(C=Cc2ccccc2)o1	-1.58
CCCCC(CC)C(O)C1C=CC2C(=O)N(c3ccccc3)C(=O)C2N1Nc1ccccc1 (stereo unspecified)	-0.804
COc1ccc([Si](C)(C)[C@@H]2[C@@H](CC(=O)N(CCO)Cc3ccccc3)O[C@]3(C(=O)N(C)c4ccccc43)[C@H]2C)cc1	1.43
CC(C)C[C@@H]1NC(=O)[C@H]2C[C@@H](C(=O)NCCCCCNC(=O)CS)[C@@H](c3cccc(OCCO)c3)N2C1=O	1.39
O=C(OCCF)C1=CCC(c2cccc(Cl)c2)O1 (stereo unspecified)	-0.165
O=C(O)[C@@]1(Cc2ccccc2)N=C(c2ccc(OCCCO)cc2)O[C@H]1c1ccccc1	-1.15
